The text below walks through data of PubChem BioAssay (Tox21).

Several values for one entry are separate records, joined by “and”; a condition that tells them apart may be missing. Identical values can stand only once. Records with an inconclusive call do not appear. Where a call stands in place of a potency, no number is given. Some structures have more than one record in an assay (separate samples or runs), and their calls can disagree. Activity calls are given as the source filed them. Calls come from the whole dose curve; as a rule, active = well fitted cell-killing curve with a large enough effect in the repeat runs; inconclusive = weak or mixed curves, or effect the other way; inactive = flat fitted curve, though single readings scatter.
Potency is the fitted concentration of half-maximal effect.

The nature of the assay: qHTS assay to identify small molecule antagonists of the androgen receptor (AR) signaling pathway using the MDA cell line in the presence of 0.5 nM R1881 - cell viability counter screen (AID 1259242). Note: nearly all actives have a fitted effect of over 45% in size. The settings on record: MDA-kb2 viability, CellTiter-Fluor protease fluorescence, 16 h; series mostly up to 92.4 µM; viability change, negative = cytotoxic: at the top concentration. The text has this: U.S. Tox21 Program National Center for Advancing Translational Sciences [NCATS] NIH Chemical Genomics Center [NCGC] U.S. Environmental Protection Agency [EPA] National Institutes of Environmental Health Sciences [NIEHS] National Toxicology Program [NTP] U.S. Food and Drug Administration [FDA] Tox21 Assay Overview: Androgen receptor (AR) is an important member of the nuclear receptor family. Its signaling plays a critical role in AR-dependent prostate cancer and other androgen related diseases. Considerable attention has been given in the past decades to develop methods to study and screen for the environmental chemicals that have the potential to interfere with metabolic homeostasis, reproduction, developmental and behavioral functions. Therefore AR binding assay for screening androgen antagonists can be used to identify potential endocrine disruptors. MDA-kb2 cells (from ATCC, deposited by Wilson et al.) were used to screen for AR inhibitors against Tox21 compound libraries. These cells are human breast carcinoma cells that were stably transfected with a luciferase reporter gene under control of the MMTV promoter that contains response elements for both androgen receptor (AR) and glucocorticoid receptor (GR). The current screening for identification of AR inhibitors against Tox21 libraries used lower concentration of (0.5 nM) R1881 as a stimulator. The cytotoxicity of the Tox21 compound libraries against MDA-kb2 cell line was tested by measuring live-cell protease activity using CellTiter-Fluor assay in the same wells.
Tox21 Assay Protocol Summary: MDA-kb2 cells (cells cultured without CO2) were dispensed at 3,000 cells/well in 4 uL of culture medium into white wall/solid-bottom 1536-well plates (Corning Life Sciences, Corning, NY) using a Multidrop Combi (ThermoFisher Scientific, Waltham, MA) dispenser. After the assay plates were incubated at a 37C and 0% CO2 for 5 hr, 23 nL of compounds dissolved in DMSO, positive controls or DMSO only was transferred to the assay plate by a Pintool station (Kalypsys, San Diego, CA). The transfer of compounds was followed by the addition of 1 uL of 0.5 nM (final concentration) agonist (R1881)/culture medium using a Flying Reagent Dispenser (FRD, Aurora Discovery, San Diego, CA). The plates were incubated at 37C and 0% CO2 for 16 hr. For cytotoxicity assay, 1 uL of CellTiter-Fluor reagent (Promega Corporation, Madison, WI) was added to each well using the FRD and after 30 min incubation at 37C and 0% CO2, The fluorescence intensity was measured using ViewLux plate reader (PerkinElmer, Shelton, CT).
In general terms: In qHTS, concentration-response curves come from the screen itself.
On to `Clc1cccc(Cl)c1`, for which the Potency entry was “inactive”.

Regarding `N#CC(c1ccccc1)c1ccccc1`, the Potency result is “inactive”.

Consider `CNC(=O)Oc1cccc2c1OC(C)(C)C2`, for which the Potency result is “inactive”.

Consider `CCC(=O)Nc1ccc(Cl)c(Cl)c1`, for which the Potency result is “inactive”.

Regarding `CCC/C=N/O`, the Potency result was “inactive”.

Turning to `Cc1ccc(N=CN(C)C=Nc2ccc(C)cc2C)c(C)c1`, the Potency entry was “inactive”.

Consider `NC(=O)CN1CCCC1=O`, for which the Potency entry is “inactive”.

As to `ClC(Cl)(Cl)Br`, the Potency result was “inactive”.

As for `CCCCCCCCCCCCCl`, the Potency entry was “inactive”.

`Oc1ccc(Cl)cc1Cc1ccccc1`: the Potency entry is “inactive”.

As to `CC(C)(C#N)N=NC(C)(C)C#N`, the Potency entry was “inactive”.

Regarding `CC(C)=CC1C(C(=O)OCc2cccc(Oc3ccccc3)c2)C1(C)C` (stereo not given), the Potency result is “inactive”.

In the case of `O=NN1CCOCC1`, the Potency result was “inactive”.

For `CCCCOC(=O)COC(=O)c1ccccc1C(=O)OCCCC`, the Potency result is “inactive”.

As to `Cc1cccc(N=Nc2ccc(N(C)C)cc2)c1`, the “viability change, negative = cytotoxic” value is -25.1% (inactive).

`Nc1ncn[nH]1`: the Potency entry is “inactive”.

For the molecule `C[C@]12CCC(=O)C=C1CC[C@@H]1[C@@H]2CC[C@@]2(C)[C@H]1CC[C@]2(C)O`, the Potency result is “inactive”.

With `CCCCOCCOC(C)=O`, the Potency result is “inactive”.

On to `ClCc1ccccn1`, for which the Potency result was “inactive”.

Turning to `C[N+](C)(C)CC(=O)O`, the Potency entry is “inactive”.

With `CCOP(=S)(OCC)SCn1c(=O)oc2cc(Cl)ccc21`, the Potency entry is “inactive”.

As to `CCCCCCCC[N+](C)(CCCCCCCC)CCCCCCCC`, the Potency is 17.2 µM (active) and 3.44 µM (active) and 15.4 µM (active).

Take `OC(c1ccc(Cl)cc1)(c1cncnc1)c1ccccc1Cl` (stereo not given): the Potency was 27.8 µM (active) and inactive.

Consider `CCCCCCCCCC(CC)c1ccc(S(=O)(=O)O)cc1` (stereo not given), for which the Potency entry is “inactive”.

As for `O=C(O)c1nn(Cc2ccc(Cl)cc2Cl)c2ccccc12`, the Potency entry is “inactive”.

`CCOP(=O)(OCC)OCC`: the Potency result was “inactive”.

Turning to `CNC(=S)S`, the Potency entry was “inactive”.

For the molecule `N#Cc1nn(-c2c(Cl)cc(C(F)(F)F)cc2Cl)c(N)c1S(=O)C(F)(F)F` (stereo not given), the “viability change, negative = cytotoxic” value was -11.5% [at 42.5 µM] (inactive).

Take `CN(C)P(=O)(N(C)C)N(C)C`: the Potency entry was “inactive”.

Turning to `CCOP(=S)(OCC)OP(=S)(OCC)OCC`, the Potency result was “inactive”.

In the case of `O=C1C(Cl)=C(Cl)C(=O)c2ccccc21`, the Potency was 43.4 µM (active).

`CCOP(=S)(OCC)SCSC(C)(C)C`: the Potency result was “inactive”.

With `COP(=S)(OC)SCn1nnc2ccccc2c1=O`, the Potency entry was “inactive”.

Turning to `CCCCOCC1CO1` (stereo not given), the Potency entry was “inactive”.

With `c1ccc2c(c1)Nc1ccccc1S2`, the Potency result was “inactive”.

As for `COc1ccc(CO)cc1`, the Potency entry was “inactive”.

Turning to `C=CC(Cl)CCl` (stereo not given), the Potency result is “inactive”.

Turning to `O=C1Nc2ccc(Cl)cc2C(c2ccccc2)=NC1O` (stereo not given), the Potency entry was “inactive”.

On to `N#CCCCCC#N`, for which the Potency result was “inactive”.

For `CC1CC(=O)O1` (stereo not given), the Potency result is “inactive”.
